Source: PubChem BioAssay AID890 (National Center for Advancing Translational Sciences (NCATS), 2007)
Activity calls are given as the source filed them. Calls come from the whole dose curve; as a rule, active = well fitted activation curve with a large enough effect; inactive = flat fitted curve, though single readings scatter.

Assay: Confirmation Concentration-Response Assay for Epigenetic Modulators
Conditions: murine C127i cells, silenced GFP reporter derepression, imaging
Excerpt: NIH Molecular Libraries Screening Centers Network [MLSCN] NIH Chemical Genomics Center [NCGC] MLSCN Grant: 1 X01 MH079860-01 Assay Provider: Elisabeth D. Martinez, University of Texas SW Medical Center NCGC Assay Overview: The Locus Derepression assay detects the derepression of a GFP reporter that is stably integrated in a region of the genome of murine c127i mammary cells that is presumably silenced. GFP transcription in this construct is controlled by a CMV promoter, which normally is strong and constitutively active. However, this line was selected for lack of constitutive expression of the GFP protein. GFP production can be induced by incubating the cells with histone deacetylase or DNA methyltransferase inhibitors. Compounds that cause derepression of the locus to express GFP are identified by enumerating GFP positive cells using a laser-scanning microplate cytometer.
NCGC Assay Protocol Summary: Two hundred and fifty cells in 5 uL per well were dispensed into black, clear-bottom 1536-well plates. Twenty-three nL compound was transferred to the assay plate and cells were incubated 30 hours at 37 C. […]

Compound: CN1CSC(=S)N(C)C1
- Potency: 7.95 µM (active)
